Assay outcomes (PubChem BioAssay)
Rows were chosen to be rich in hits. Some 10% of all compounds tested hit in one or more screens of this group.
ALDH1A1 block: ALDH1A1 (human) enzyme inhibition; P00352; Potency, µM (series often up to 75.3 µM), usual class: inhibitors; Purified ALDH1A1, NADH fluorescence, propionaldehyde substrate; AID 1030; 7.3% of 220,000 active
LMNA splice mod: modulators of lamin A splicing | Potency, µM (highest dose often 46.1 µM), usual class: inhibitors | 0.01% of 200,000 active | AID 1487 | HeLa LMNA splicing GFP/RFP minigene ratio, 48 h; active = well fitted inhibition curve with a large enough effect in the signal ratio, with a control signal flat, not every such curve was filed as active; inconclusive = small, poorly fitted or top-dose-only effect, or effect the other way, or a change in a side signal; the % refers to the signal ratio
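Read-out is the ratio of GFP to DsRed2 object intensity, acquired by 488 nm laser-scanning cytometry on HeLa lamin A-EGFP minigene reporter cells. Compound incubation 48 hrs at 37 °C in Opti-MEM with 2% FBS; DMSO 0.5% final.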
PNC inhibitor: inhibitors of perinucleolar compartment assembly | 3.1% of 140,000 active | activity change (PNC), negative = inhibition, % at 10 µM | PC3M PTB-GFP, PNC prevalence imaging, 16 h; active compounds read low;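 active = readout at or below -70, meaning at least 70% loss of cells showing the perinucleolar compartment, a nuclear body marking cancer cells; inconclusive = readout between -30 and a set limit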
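PC3M cells stably expressing PTB-GFP, 750–1000 cells/well, treated 16 h at 37 °C with compound (23 nl of library stock), in duplicate. After paraformaldehyde fixation and Hoechst stain, imaged at 20x; PNC prevalence scored by image analysis.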
12-hLO inh: inhibitors of human 12-lipoxygenase (ALOX12). purified 12-hLO, xylenol orange hydroperoxide absorbance. Potency, µM (titrated, usually from 57.1 µM), usual class: inhibitors. 0.12% of 150,000 active; active = well fitted inhibition curve with a large enough effect; inconclusive = small, poorly fitted or top-dose-only effect; note: nearly all actives have a fitted effect of over 55% in size
Target sequence (P18054 whole entry, looked up): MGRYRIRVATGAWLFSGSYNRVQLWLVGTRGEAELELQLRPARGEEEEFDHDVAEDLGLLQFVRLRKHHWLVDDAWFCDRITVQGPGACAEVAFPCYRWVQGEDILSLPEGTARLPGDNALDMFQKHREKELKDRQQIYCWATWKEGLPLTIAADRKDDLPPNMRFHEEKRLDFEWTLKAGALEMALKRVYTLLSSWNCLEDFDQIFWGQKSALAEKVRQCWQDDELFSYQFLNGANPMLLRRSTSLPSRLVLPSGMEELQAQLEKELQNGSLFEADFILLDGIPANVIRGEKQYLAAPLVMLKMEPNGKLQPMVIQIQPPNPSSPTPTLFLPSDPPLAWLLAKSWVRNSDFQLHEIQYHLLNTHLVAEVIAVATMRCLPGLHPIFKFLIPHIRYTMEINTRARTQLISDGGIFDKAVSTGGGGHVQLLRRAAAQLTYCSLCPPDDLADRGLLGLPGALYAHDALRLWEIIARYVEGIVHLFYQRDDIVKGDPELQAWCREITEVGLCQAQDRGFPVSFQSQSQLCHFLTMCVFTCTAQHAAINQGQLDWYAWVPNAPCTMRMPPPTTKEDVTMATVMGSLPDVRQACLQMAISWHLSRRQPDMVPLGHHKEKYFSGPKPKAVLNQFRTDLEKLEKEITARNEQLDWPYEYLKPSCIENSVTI
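Lipoxygenase turnover measured by absorbance at 573 and 405 nm after Fe-XO development. Human 12hLO 150 nM, arachidonate 40 uM, pH 7.0 Hepes buffer with detergent; 15 min compound preincubation, 30 min reaction.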
HPGD inh: inhibitors of human 15-hydroxyprostaglandin dehydrogenase (HPGD). P15428. purified HPGD, NADH fluorescence kinetic, PGE2 substrate. Potency, µM, actives largely listed as inhibitors. 4.3% of 150,000 active. AID 894
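20 nM HPGD preincubated 15 min at room temperature with compound in 50 mM Tris-HCl pH 8, 0.01% Tween 20. Started with 1 mM NAD+ and 30 uM prostaglandin E2; NADH fluorescence (360/450 nm) read 5 times over 30-s intervals, last minus first.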
Of the large screens only hits and unclear results are named; the others gave an inactive call; ! = a repeat was not active. Unless noted, calls come from the whole dose curve; as a rule, active = well fitted inhibition curve with a large enough effect (not every such curve was filed as active); inconclusive = small, poorly fitted or top-dose-only effect, or another doubt; inactive = no such curve, though single readings can be large or run the other way.

Cc1ccc(-n2c(SCC(=O)NCC3CCCO3)nc3c(c2=O)SCC3)cc1 (configuration not stated)	ALDH1A1 block 25.1µM
Clc1ccccc1-c1cncnc1NCc1cccs1	none (no result: PNC inhibitor, 12-hLO inh, HPGD inh)
c1ccc(Cn2cc(CN3CCCCO3)c(-c3ccc4c(c3)OCO4)n2)cc1	ALDH1A1 block 32µM (no result: LMNA splice mod, PNC inhibitor, 12-hLO inh, HPGD inh)
COc1ccc(NCc2nnc(SCC(=O)Nc3ccccc3OC)o2)cc1	ALDH1A1 block inconclusive, PNC inhibitor -105
O=[N+]([O-])c1c(C(Cl)Cl)nn(-c2ccc(Cl)cc2)c1N1CCCCC1	LMNA splice mod inconclusive, PNC inhibitor -113
CC/C=C\C/C=C\C/C=C\C/C=C\C=C\C(O)CCCC(=O)O (configuration not stated)	none (no result: LMNA splice mod, PNC inhibitor)
Cc1ccc(NC(=O)CSc2[nH]c(=O)ncc2C)cc1	none (no result: ALDH1A1 block, PNC inhibitor, 12-hLO inh, HPGD inh)
CCOC(=O)OCC1OC(c2ccc(C(C)=O)cc2)C=CC1OC(=O)OCC (configuration not stated)	none (no result: LMNA splice mod, PNC inhibitor, 12-hLO inh, HPGD inh)
O=C(O)CCc1c2ccc(=O)c(O)c-2oc2c(O)c(O)ccc12	ALDH1A1 block inconclusive, HPGD inh 2.8µM (no result: LMNA splice mod, PNC inhibitor)
C=CCOC(=O)C1=C(C)NC(SC)=C(C#N)C1c1ccc(OCC)cc1 (configuration not stated)	ALDH1A1 block 20µM, LMNA splice mod inconclusive (no result: HPGD inh)
CC(C)(C)c1ccc(CNc2cc(N3CCOCC3)ccc2[N+](=O)[O-])cc1	ALDH1A1 block 1.6µM, LMNA splice mod inconclusive (no result: HPGD inh)
COc1cccc([C@@H]2Oc3ccc(Br)cc3C[C@H]2OC(=O)Nc2cc(OC)c(OC)c(OC)c2)c1	none (no result: LMNA splice mod, PNC inhibitor, 12-hLO inh)
O=C(CCS(=O)(=O)c1ccccc1)Nc1cccc2c1C(=O)NC2=O	ALDH1A1 block inconclusive (no result: PNC inhibitor, 12-hLO inh, HPGD inh)
CN(C)S(=O)(=O)N1CCN(c2ccc([N+](=O)[O-])c(N3CCCCC3)c2)CC1	ALDH1A1 block 4µM, LMNA splice mod inconclusive (no result: PNC inhibitor, 12-hLO inh, HPGD inh)
CCCC(=O)NCc1cc(-c2nn(C)c(=O)c3ccccc23)ccc1C	HPGD inh 18µM
CC(C)(C)NC(=O)CN1CCN(C(=O)CCl)CC1	ALDH1A1 block 0.32µM (no result: LMNA splice mod, PNC inhibitor, 12-hLO inh, HPGD inh)
Cc1cccc(NC(=O)CSc2nnc(-c3ccncc3)n2C)c1	none
Cc1nn(-c2cc(N3CCCCC3)ccc2[N+](=O)[O-])c(=O)c2ccccc12	none
C=C(C)C(N)=O	none (no result: LMNA splice mod, PNC inhibitor)
COCCNC(=O)c1cc2n(n1)CCCN(Cc1ccc(C)cc1)C2=O	none (no result: ALDH1A1 block, PNC inhibitor, 12-hLO inh, HPGD inh)
O=C(O)c1ccccc1-c1oc2cc(O)ccc2c(=O)c1Oc1ccccc1	ALDH1A1 block 20µM, HPGD inh inconclusive (no result: LMNA splice mod, PNC inhibitor, 12-hLO inh)
Fc1cnc(N2CCc3ccccc32)nc1N1CCc2ccccc21	ALDH1A1 block 2.24µM, HPGD inh inconclusive
O=C(Cn1c(=O)oc2ccccc21)NCc1ccc(Cl)cc1	none (no result: ALDH1A1 block, PNC inhibitor, 12-hLO inh, HPGD inh)
O=C(CCS(=O)(=O)c1cccc2nsnc12)N1CCN(C(=O)c2ccco2)CC1	ALDH1A1 block 25µM
O=C(C1CC1)N1CCc2cc(Br)cc(S(=O)(=O)NCc3ccco3)c21	ALDH1A1 block 2µM
COc1ccc(S(=O)(=O)N2CCCCC2)cc1NC(=O)CN1CCN(C(C)=O)CC1	none (no result: LMNA splice mod, PNC inhibitor, 12-hLO inh, HPGD inh)
COc1ccc2c(c1)OC1(O)COc3cc(OC)c(OC)cc3C1=C2 (configuration not stated)	ALDH1A1 block inconclusive, LMNA splice mod inconclusive, HPGD inh inconclusive (no result: PNC inhibitor)
O=C(c1cccc(F)c1F)N1CCCC1	HPGD inh 28µM
COc1ccc(CNC(=S)Nc2cc(OC)ccc2OC)cc1	ALDH1A1 block inconclusive, LMNA splice mod inconclusive
Cc1cc(O)c(C(=O)c2ccccc2C(=O)O)cc1C	ALDH1A1 block 18µM
O=C(CSc1ccc(Cl)cc1)N1CCN(c2ncc(C(F)(F)F)cc2Cl)CC1	LMNA splice mod inconclusive, PNC inhibitor inconclusive
COc1ccc(S(=O)(=O)NCCc2csc(-c3cccc(F)c3)n2)cc1OC	none (no result: ALDH1A1 block, PNC inhibitor, 12-hLO inh, HPGD inh)
O=C1CC(Sc2ncccn2)C(=O)N1c1ccccc1C(F)(F)F (configuration not stated)	ALDH1A1 block 20µM
COc1ccc(OCc2ccc(-c3nc(C#N)c(N4CCN(C)CC4)o3)o2)cc1	none (no result: ALDH1A1 block, PNC inhibitor, 12-hLO inh, HPGD inh)
COc1cc(C)nc(Nc2nc(C)c(C(C)=O)s2)n1	ALDH1A1 block 1.58µM, LMNA splice mod inconclusive (no result: HPGD inh)
CCN1CCN(C(=S)c2ccc(Cl)cc2)CC1	ALDH1A1 block inconclusive, HPGD inh 10µM
O=C(CSc1nc2c(c(=O)n1-c1ccc(Br)cc1)SCC2)NCc1ccco1	none
CN(C)S(=O)(=O)c1ccc2c(c1)N(CC(=O)N1CCN(c3ccc(F)cc3)CC1)CCS2	none (no result: ALDH1A1 block, PNC inhibitor, 12-hLO inh, HPGD inh)
CC(=O)NS(=O)(=O)c1ccc(NC(=O)/C=C/c2ccc(C)o2)cc1	ALDH1A1 block 12.6µM (no result: PNC inhibitor, 12-hLO inh, HPGD inh)
Nc1cc(S(=O)(=O)O)ccc1O	ALDH1A1 block inconclusive (no result: LMNA splice mod, PNC inhibitor)
Cc1cc(=O)oc2cc(O[C@@H]3O[C@H](C(=O)O)[C@@H](O)[C@H](O)[C@H]3O)ccc12	ALDH1A1 block inconclusive, HPGD inh inconclusive (no result: LMNA splice mod, PNC inhibitor)
CCCCC[C@H](O)/C=C/[C@H]1C=CC(=O)[C@@H]1C/C=C\CCCC(=O)O	ALDH1A1 block 39.8µM!, LMNA splice mod inconclusive, PNC inhibitor -96.1, HPGD inh 22.4µM!
Cc1ccc(N)c2c1OCCC2=O	PNC inhibitor -118
O=S(=O)(c1ccccc1)c1nc(-c2ccccc2)oc1N1CCCCC1	ALDH1A1 block 0.45µM, HPGD inh inconclusive
CCC(=O)N1c2ccccc2CC1C(=O)NCCc1ccccc1OC (configuration not stated)	none (no result: ALDH1A1 block, PNC inhibitor, 12-hLO inh, HPGD inh)
O=C(CN1N=C(c2ccc(Cl)cc2)CCC1=O)NCc1ccc(F)cc1	none (no result: ALDH1A1 block, PNC inhibitor, 12-hLO inh, HPGD inh)
CCCOc1ccc(C2C(=O)N(C3CCC(C)CC3)CC(=O)N2Cc2cccc(OC)c2)cc1OC (configuration not stated)	none (no result: ALDH1A1 block, PNC inhibitor, 12-hLO inh, HPGD inh)
O=C(CN1CCC(n2nnc3cc(F)ccc32)CC1)NCc1ccco1	ALDH1A1 block 14µM, PNC inhibitor -118
CC1CCCCN1C(=O)CSc1nnc(-c2c[nH]c3ccccc23)o1 (configuration not stated)	ALDH1A1 block 25µM
